From PubChem BioAssay (Tox21)
Results filed as inconclusive are left out. The source made the active and inactive calls. Unless noted, calls come from the whole dose curve; as a rule, active = well fitted curve in the direction sought with a large enough effect in the repeat runs; inconclusive = weak or mixed curves; inactive = no such curve, though single readings can be large; an effect the other way counts as inactive or inconclusive.

Legend:
[1] = qHTS assay to identify small molecule antagonists of the glucocorticoid receptor (GR) signaling pathway - cell viability counter screen (AID 720693); note: nearly all actives have a fitted effect of over 55% in size
[2] = qHTS assay for identifying genotoxic compounds that show differential cytotoxicity against isogenic chicken DT40 cell lines with known DNA damage response pathways - wild type cell line (AID 743012); note: nearly all actives have a fitted effect of over 60% in size; note: potency is the fitted concentration of half-maximal effect
Method in brief: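 Quantitative HTS on parental DT40 cells: 40 h compound treatment at 37 C/5% CO2, with viability then determined by CellTiter-Glo luminescence. Values serve as the DNA repair-proficient reference for differential cytotoxicity.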

[3] = qHTS assay for identifying genotoxic compounds that show differential cytotoxicity against isogenic chicken DT40 cell lines with known DNA damage response pathways - Rev3 mutant cell line (AID 743014); note: nearly all actives have a fitted effect of over 55% in size; note: potency is the fitted concentration of half-maximal effect
[4] = qHTS assay for identifying genotoxic compounds that show differential cytotoxicity against isogenic chicken DT40 cell lines with known DNA damage response pathways - Rad54/Ku70 mutant cell line (AID 743015); note: nearly all actives have a fitted effect of over 60% in size; note: potency is the fitted concentration of half-maximal effect
[5] = qHTS assay to identify small molecule antagonists of the androgen receptor (AR) signaling pathway - cell viability counter screen (AID 743033; note: nearly all actives have a fitted effect of over 45% in size)
[6] = qHTS assay to identify small molecule antagonists of the androgen receptor (AR) signaling pathway using the MDA cell line - cell viability counter screen (AID 743041; note: nearly all actives have a fitted effect of over 45% in size)
Method in brief: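 Same-well cytotoxicity was assessed by CellTiter-Fluor in MDA-kb2 AR-luc cells after 16 h of compound treatment under R1881 agonism.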

[7] = qHTS assay to identify small molecule antagonists of the thyroid receptor (TR) signaling pathway - cell viability counter screen (AID 743064); note: nearly all actives have a fitted effect of over 50% in size; note: potency is the fitted concentration of half-maximal effect
Method in brief: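 Counter screen for cytotoxicity: compound plus T3 (1 nM final) on GH3.TRE-Luc cells, 23.5 h at 37 °C, then fluorescence viability readout with CellTiter-Fluor.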

[8] = qHTS assay to identify small molecule antagonists of the thyroid receptor (TR) signaling pathway (AID 743065); note: nearly all actives have a fitted effect of over 55% in size; note: potency is the fitted concentration of half-maximal effect; for activity, negative = inhibition: series mostly up to about 70 µM
Method in brief: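 GH3.TRE-Luc rat pituitary cells (two TREs driving luciferase) were dosed with compound, then stimulated with 1 nM T3 (final) for 23.5 h at 37 C. ONE-Glo luminescence was the read-out, with CellTiter-Fluor fluorescence as the cytotoxicity counter-screen.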

[9] = tested on: thyroid hormone receptor (rat, GH3 cells); experiment: qHTS assay to identify small molecule agonists of the thyroid receptor (TR) signaling pathway (AID 743066; calls by dose curve)
[10] = qHTS assay to identify small molecule antagonists of the estrogen receptor alpha (ER-alpha) signaling pathway - cell viability counter screen (AID 743074; calls by dose curve;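 note: HEK293 cells carrying ER-alpha-UAS-bla reporter stimulated with 17beta-estradiol; nearly all actives have a fitted effect of over 45% in size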)
[11] = qHTS assay to identify small molecule antagonists of the estrogen receptor alpha (ER-alpha) signaling pathway using the BG1 cell line - cell viability counter screen (AID 743081);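 note: compound given together with 17beta-estradiol as the ER stimulus; series mostly up to about 70 µM; nearly all actives have a fitted effect of over 45% in size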
Aromatase (Homo sapiens) = Aromatase (Homo sapiens) (UniProt P11511); experiment: qHTS assay to identify aromatase inhibitors (AID 743083); note: series mostly up to about 70 µM; nearly all actives have a fitted effect of over 55% in size
Chain of Aromatase (Homo sapiens) (P11511 whole entry, looked up): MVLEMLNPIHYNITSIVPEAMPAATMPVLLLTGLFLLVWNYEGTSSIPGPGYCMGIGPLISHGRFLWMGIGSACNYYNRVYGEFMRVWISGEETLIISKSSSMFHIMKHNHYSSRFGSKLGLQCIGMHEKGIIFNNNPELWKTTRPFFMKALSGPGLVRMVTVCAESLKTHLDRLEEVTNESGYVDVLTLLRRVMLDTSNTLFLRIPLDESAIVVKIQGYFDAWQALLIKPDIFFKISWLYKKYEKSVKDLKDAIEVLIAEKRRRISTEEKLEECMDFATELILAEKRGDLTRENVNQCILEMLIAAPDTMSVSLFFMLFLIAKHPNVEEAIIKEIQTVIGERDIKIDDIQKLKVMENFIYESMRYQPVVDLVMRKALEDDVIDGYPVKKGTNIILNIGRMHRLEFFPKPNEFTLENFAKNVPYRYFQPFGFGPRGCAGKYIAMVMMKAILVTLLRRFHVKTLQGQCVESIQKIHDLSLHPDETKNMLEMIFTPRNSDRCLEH

[12] = biological target: Estrogen receptor (Homo sapiens) (UniProt P03372); experiment: qHTS assay to identify small molecule antagonists of the estrogen receptor alpha (ER-alpha) signaling pathway (AID 743069; active = well fitted curve in the direction sought with a large enough effect in the signal ratio in the repeat runs, not every such curve was filed as active; the % refers to the signal ratio)
Chain of Estrogen receptor (Homo sapiens) (P03372 whole entry, looked up): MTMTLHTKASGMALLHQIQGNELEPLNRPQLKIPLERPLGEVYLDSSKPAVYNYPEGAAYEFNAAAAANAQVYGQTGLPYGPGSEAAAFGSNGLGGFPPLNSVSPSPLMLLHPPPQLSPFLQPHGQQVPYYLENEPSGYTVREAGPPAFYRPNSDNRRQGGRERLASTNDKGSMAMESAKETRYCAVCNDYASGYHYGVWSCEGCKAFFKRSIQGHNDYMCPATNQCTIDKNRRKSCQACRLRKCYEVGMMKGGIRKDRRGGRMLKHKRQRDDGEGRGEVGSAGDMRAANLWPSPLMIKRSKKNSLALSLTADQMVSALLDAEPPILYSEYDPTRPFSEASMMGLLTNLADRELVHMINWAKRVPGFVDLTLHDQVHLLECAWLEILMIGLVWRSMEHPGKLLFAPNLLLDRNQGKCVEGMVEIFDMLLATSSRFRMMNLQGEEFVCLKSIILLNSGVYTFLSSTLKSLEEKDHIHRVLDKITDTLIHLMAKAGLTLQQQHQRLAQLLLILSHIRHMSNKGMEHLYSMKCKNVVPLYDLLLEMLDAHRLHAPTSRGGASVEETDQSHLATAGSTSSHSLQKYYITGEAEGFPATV
Method in brief: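 Reporter cells (ER-alpha-bla, HEK293 background) are conditioned overnight in stripped-serum medium (2% charcoal-stripped FBS). Compound and 17beta-estradiol exposure runs 18 hr at 37C, 5% CO2.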

[13] = biological target: Estrogen receptor (Homo sapiens) (UniProt P03372); experiment: qHTS assay to identify small molecule agonists of the estrogen receptor alpha (ER-alpha) signaling pathway (AID 743075; calls by dose curve;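 note: HEK293 GripTite cells with ER-alpha and UAS-driven beta-lactamase reporter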; note: potency is the fitted concentration of half-maximal effect)
[14] = biological target: Estrogen receptor (Homo sapiens) (UniProt P03372); experiment: qHTS assay to identify small molecule agonists of the estrogen receptor alpha (ER-alpha) signaling pathway using the BG1 cell line (AID 743079); note: nearly all actives have a fitted effect of over 20% in size; note: potency is the fitted concentration of half-maximal effect
[15] = qHTS assay to identify small molecule antagonists of the estrogen receptor alpha (ER-alpha) signaling pathway using the BG1 cell line (AID 743080; calls by dose curve;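 note: BG1 cells stimulated with 17beta-estradiol alongside compound; series mostly up to about 70 µM; nearly all actives have a fitted effect of over 25% in size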)
Method in brief: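 Readout is ONE-Glo luminescence, taken 30 min at room temperature after reagent addition, preceded by a CellTiter-Fluor viability read; BG1-Luc-4E2 cells had received compound and 17beta-estradiol for 21.5 h at 37 C.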

[16] = biological target: Androgen receptor (Homo sapiens) (UniProt P10275); experiment: qHTS assay to identify small molecule antagonists of the androgen receptor (AR) signaling pathway using the MDA cell line (AID 743042; note: nearly all actives have a fitted effect of over 55% in size)
Chain of Androgen receptor (Homo sapiens) (P10275 whole entry, looked up): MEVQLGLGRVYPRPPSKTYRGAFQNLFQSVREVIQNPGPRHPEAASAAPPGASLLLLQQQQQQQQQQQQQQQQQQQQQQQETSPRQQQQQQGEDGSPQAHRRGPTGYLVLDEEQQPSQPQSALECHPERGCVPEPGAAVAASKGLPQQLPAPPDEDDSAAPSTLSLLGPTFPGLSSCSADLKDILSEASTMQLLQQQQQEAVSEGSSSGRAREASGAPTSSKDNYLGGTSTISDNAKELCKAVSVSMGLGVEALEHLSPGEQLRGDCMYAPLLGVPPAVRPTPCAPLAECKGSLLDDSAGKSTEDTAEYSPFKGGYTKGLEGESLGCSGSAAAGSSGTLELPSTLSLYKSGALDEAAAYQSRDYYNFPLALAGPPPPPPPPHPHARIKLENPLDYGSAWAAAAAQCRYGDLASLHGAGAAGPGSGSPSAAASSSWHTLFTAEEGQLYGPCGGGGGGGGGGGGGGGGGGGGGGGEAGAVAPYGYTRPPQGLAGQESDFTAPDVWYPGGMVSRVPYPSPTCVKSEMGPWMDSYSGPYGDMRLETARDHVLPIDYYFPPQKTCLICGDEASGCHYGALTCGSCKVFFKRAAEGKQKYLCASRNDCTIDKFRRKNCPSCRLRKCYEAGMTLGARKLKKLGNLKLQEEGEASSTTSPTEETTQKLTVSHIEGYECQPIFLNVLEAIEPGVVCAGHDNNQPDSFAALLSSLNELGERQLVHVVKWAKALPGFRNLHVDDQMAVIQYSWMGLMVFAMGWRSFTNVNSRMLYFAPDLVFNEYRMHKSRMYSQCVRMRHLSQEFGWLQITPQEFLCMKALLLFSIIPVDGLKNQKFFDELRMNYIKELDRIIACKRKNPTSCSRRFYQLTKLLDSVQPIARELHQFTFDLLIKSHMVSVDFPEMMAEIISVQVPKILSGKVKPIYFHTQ
Method in brief: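 MDA-kb2 breast carcinoma cells carrying MMTV-luciferase (AR/GR responsive) were co-treated with compounds and the agonist R1881 for 16 h at 37C. Inhibition read as ONE-Glo luminescence; CellTiter-Fluor fluorescence measured in parallel for cytotoxicity.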
% is set by controls: 0 for no effect and ±100 for the full control effect.

CC(C)(COC(=O)c1ccccc1)COC(=O)c1ccccc1
active: Potency [2] 54.5 µM | Potency [3] 30.6 µM | Potency [4] 48.6 µM
inactive: Potency [1] | Potency [5] | Potency [6] | Potency [7] | Potency [8] | Potency [9] | Potency [10] | Potency [11] | Potency (Aromatase (Homo sapiens))

COc1cc2c(cc1OC)C(C(C(=O)N(CCc1ccc(OC)c(OC)c1OC)CCc1ccc(OC)c(OC)c1OC)c1ccccc1)=NCC2 (stereo not given)
inactive: Potency [1] | Potency [5] | Potency [6] | Potency [9] | Potency [10] | Potency (Aromatase (Homo sapiens))
active: Potency [2] 6.68 µM | Potency [3] 10.6 µM | Potency [4] 11.9 µM

CC/C=C\CCOC(=O)CC
inactive: Potency [1] | Potency [2] | Potency [3] | Potency [4] | Potency [5] | Potency [6] | Potency [7] | Potency [8] | Potency [9] | Potency [10] | Potency [11] | Potency (Aromatase (Homo sapiens))

C=CC1CC2C=CC1C2 (stereo not given)
inactive: Potency [1] | Potency [2] | Potency [3] | Potency [4] | Potency [5] | Potency [8] | Potency [9] | Potency [12] | Potency [10] | Potency [13] | Potency [14] | Potency [15] | Potency [11] | Potency (Aromatase (Homo sapiens))

C[C@H]1C[C@H]2[C@@H]3CCC4=CC(=O)C=C[C@]4(C)[C@@]3(Cl)[C@@H](O)C[C@]2(C)[C@@]1(O)C(=O)CO
inactive: Potency [1] | Potency [2] | Potency [3] | Potency [4] | Potency [5] | Potency [7] | Potency [8] | Potency [9] | Potency [10] | Potency [13] | Potency [14] | Potency [11] | Potency (Aromatase (Homo sapiens))

CCCCCCCCCOS(=O)(=O)O
active: Potency [14] 34.4 µM
inactive: Potency [1] | Potency [2] | Potency [3] | Potency [4] | Potency [5] | Potency [8] | Potency [9] | Potency [12] | Potency [10] | Potency [13] | Potency [15] | Potency [11] | Potency (Aromatase (Homo sapiens))

CCOC(=O)C(F)(F)F
inactive: Potency [1] | Potency [2] | Potency [4] | Potency [5] | Potency [6] | Potency [7] | Potency [8] | Potency [9] | Potency [10] | Potency [11] | Potency (Aromatase (Homo sapiens))
active: Potency [3] 34.4 µM

CC(C)(C)OCC1CO1 (stereo not given)
inactive: Potency [1] | Potency [2] | Potency [3] | Potency [4] | Potency [5] | Potency [6] | Potency [7] | Potency [8] | Potency [9] | Potency [10] | Potency [11]

C/C=C/C(=O)CC
inactive: Potency [1] | Potency [2] | Potency [3] | Potency [4] | Potency [5] | Potency [6] | Potency [8] | activation [9] 0.0391% [at 18 µM] | activity, negative = inhibition [12] 9.39% [at 15 µM] | activity, negative = cytotoxicity [10] -6.1% [at 15 µM] | activation [13] -0.96% [at 14.9 µM] | Potency [14] | Potency [15] | Potency [11] | Potency (Aromatase (Homo sapiens))

O=C(O)c1ccccc1Cl
inactive: Potency [1] | Potency [2] | Potency [3] | Potency [4] | Potency [5] | Potency [6] | Potency [7] | Potency [8] | Potency [9] | Potency [10] | Potency [11] | Potency (Aromatase (Homo sapiens))

C#C[C@]1(O)CC[C@H]2[C@@H]3CCc4cc(OC5CCCC5)ccc4[C@H]3CC[C@@]21C
inactive: Potency [1] | Potency [5] | Potency [10] | Potency [11] | Potency (Aromatase (Homo sapiens))
active: Potency [2] 1.68 µM | Potency [3] 2.11 µM | Potency [4] 5.31 µM | Potency [7] 18.8 µM | Potency [8] 16.8 µM

CC(=O)c1ccc2c(c1)N(CCCN1CCC(CCO)CC1)c1ccccc1S2
inactive: Potency [1] | Potency [5] | Potency [12] | Potency [10] | Potency [13] | Potency [14] | Potency [15] | Potency (Aromatase (Homo sapiens))
active: Potency [2] 12.7 µM | Potency [3] 12.7 µM | Potency [4] 11.4 µM | Potency [7] 10.1 µM | Potency [8] 11.4 µM

CN(C)C(=O)NC1(c2ccccc2)CCN(CC[C@@]2(c3ccc(F)c(F)c3)CN(C(=O)c3ccccc3)CCO2)CC1
active: Potency [2] 40.2 µM | Potency [3] 25.3 µM | Potency [4] 28.4 µM | Potency [7] 31.9 µM | Potency [8] 56.7 µM
inactive: Potency [1] | Potency [5] | Potency [6] | Potency [10] | Potency (Aromatase (Homo sapiens))

CC(C)(CO)[N+](=O)[O-]
inactive: Potency [1] | Potency [2] | Potency [3] | Potency [4] | Potency [5] | Potency [6] | Potency [7] | Potency [8] | Potency [9] | Potency [11] | Potency (Aromatase (Homo sapiens))

COc1cc2nc(N(C)CCCNC(=O)C3CCCO3)nc(N)c2cc1OC (stereo not given)
inactive: Potency [1] | Potency [2] | Potency [3] | Potency [4] | Potency [5] | Potency [7] | Potency [8] | Potency [9] | Potency [12] | Potency [10] | Potency [13] | Potency [14] | Potency [15] | Potency [11] | Potency (Aromatase (Homo sapiens))

O=C(O)CC(=O)C(=O)O
inactive: Potency [1] | Potency [2] | Potency [3] | Potency [4] | Potency [5] | Potency [7] | Potency [10] | Potency [11] | Potency (Aromatase (Homo sapiens))

COc1ccc(C(=O)c2ccc(OC)cc2O)c(O)c1
active: Potency [13] 8.77 µM [fluorescent] | Potency [14] 30.9 µM
inactive: Potency [1] | Potency [2] | Potency [3] | Potency [4] | Potency [5] | Potency [16] | Potency [8] | Potency [9] | Potency [12] | Potency [10] | Potency [11] | Potency (Aromatase (Homo sapiens))

NC(=O)C(c1ccccc1)(c1ccccc1)[C@@H]1CCN(CCc2ccc3c(c2)CCO3)C1
active: Potency [2] 11.9 µM | Potency [3] 18.8 µM | Potency [4] 23.7 µM | Potency [7] 6.68 µM | Potency [8] 26.6 µM
inactive: Potency [1] | Potency [5] | Potency [12] | Potency [10] | Potency [13] | Potency [14] | Potency [15] | Potency [11] | Potency (Aromatase (Homo sapiens))
